About 3,300 (0.97%) of roughly 340,000 compounds were called active. Another 9% or so got no clear call; they are omitted. The call rests on the fitted dose curve; in most records, active means well fitted inhibition curve with a large enough effect; inconclusive means small, poorly fitted or top-dose-only effect, or effect the other way; inactive means flat fitted curve, though single readings scatter. Some of the results follow.
assay: qHTS Assay for Modulators of miRNAs and/or Inhibitors of miR-21; conditions: HeLa miR-21-FLuc reporter, luciferase luminescence, 48 h; actives lower the signal; further: nearly all actives have a fitted effect of over 55% in size
Description: MLSCN Grant: 1 R21 NS059478-01 Assay Provider: Qihong Huang, The Wistar Institute NCGC Assay Overview: MicroRNAs (miRNAs) are endogenously encoded small (~20-25 nucleotides), nonprotein-coding RNAs that are involved in post-transcriptional repression of target messenger RNAs (mRNAs) (Le and Hannon, 2004). Estimated to be involved in the regulation of 30% of all protein-coding mRNAs (Filipowicz et al., 2008), miRNAs play a significant role in many biological processes including cellular differentiation and tissue development (Ghildiyal and Zamore, 2009).
NCGC Assay Protocol Summary: Reagents: HeLa cells stably expressing firefly luciferase (FLuc) under the control of a CMV promoter (upstream) and a miR-21 binding sequence directly downstream of the gene. These cells endogenously express miR-21. Control compounds used were compound C3 (provided by collaborator), N6-phenyladenosine (MP Biomedicals, 0215379625), and DMSO. Assay Summary: 6uL of HeLa miR-21-FLuc cells in assay buffer (DMEM, Invitrogen #21063-029; 10% FBS, HyClone #SH30071.03) were dispensed at 2000cells/well (3.3 x 10^5 cells/mL) into Greiner solid-white TC-treated 1536-well plates using a Multidrop Combi (Thermo Fisher Scientific). Plates were incubated for one hour at 37 degree Celsius, 95% humidity, 5% CO2. These assay plates were then treated with 23nL of compound or DMSO using a Kalypsys pin tool, which allows for delivery of a 24-point titration of each compound to the assay plate, with a final compound concentration ranging from approximately 40uM to 5pM. Assay plates were then incubated for 48 hours. After incubation, plates were allowed to come to RT for one hour prior to delivery of 3uL of 3X luciferase detection reagent. After a 15 minute incubation to allow for cell lysis, luciferase activity was measured using a ViewLux CCD imager (PerkinElmer), with an average exposure time of 2-12 seconds. Keywords: NIH Roadmap, MLPCN, MLSMR, qHTS, miR-21, microRNA, firefly luciferase, FLuc.
Potency means the concentration at half of the fitted maximal effect.

Potency, active:
N#Cc1c(N)nc2c(c1N)CC(COc1ccccc1)O2 (stereo not drawn) 7.36 µM
O=C1c2ccccc2C(=O)c2cc(NC(=O)C3CC3)ccc21 0.736 µM
C/C(=N\Nc1ccc(Cl)c(C(=O)O)c1)c1ccc[nH]1 14.7 µM
Cc1ccccc1Nc1nc(N)nc(-c2oc3ccccc3c2C)n1 4.65 µM
COc1cc(/C=N/N(C)c2ccccc2)ccc1O 2.61 µM
Cc1ccc(COc2ccc(-c3nnco3)cc2)cc1 4.14 µM
CNc1oc(/C=C/c2ccccc2)nc1C#N 3.29 µM
O=C(c1ccc(-c2cc(Cl)ccc2Cl)o1)N1CCOCC1 18.5 µM
COc1ccc(NC(=O)n2ncc3c(C)cccc32)cc1OC 7.36 µM
O=C(O)c1cc(N/N=C/c2ccc(-c3ccccc3)cc2)ccc1Cl 0.233 µM
Cc1ccc(OC(=O)COc2ccccc2C)c(-n2nc3ccccc3n2)c1 4.14 µM
Clc1ccc2nc(N3CCN(c4ccccc4)CC3)sc2c1 0.464 µM
O=C1NC(c2ccc(Br)cc2)=N/C1=C/c1ccco1 0.927 µM
Fc1ccc(-n2c(-c3ccc4c(c3)OCO4)n[nH]c2=S)cc1Cl 16.5 µM
Clc1ccc(-c2cn3nc4c(nc3n2)CCCC4)cc1 0.117 µM
Cc1cc(C(=O)N(C)C)sc1-c1ccccc1 5.21 µM
Cc1ccc(OCC(=O)Nc2ccc3c(c2)OCO3)c([N+](=O)[O-])n1 7.36 µM
Oc1ccc(-c2csc(Nc3ncccn3)n2)cc1O 5.85 µM
CC1=NN(C(N)=S)C(=O)C1N=Nc1ccc(Br)cc1 (stereo not drawn) 1.31 µM
CCCCSc1ncc(C(=O)OCC)c(N)n1 1.31 µM
CC(C)c1nnc(NC(=O)COc2ccccc2[N+](=O)[O-])s1 9.27 µM
CCC(=O)c1ccc(OCc2ccc(C#N)cc2)cc1 9.27 µM
O=C1/C(=C/c2cccs2)CCC/C1=C\c1cccs1 1.65 µM
Cc1cccc(NC(=S)NNC(=O)c2csc(C(C)C)c2)c1 3.69 µM
O=C(NC(=S)Nc1ccccn1)c1ccco1 3.69 µM
O=C(CSc1nc2ccccc2o1)c1cc2ccccc2oc1=O 14.7 µM
CCNC(=O)CCCOc1ccc(Cl)cc1Cl 16.5 µM
CCSc1nnc(NC(=O)COc2ccccc2[N+](=O)[O-])s1 3.69 µM
Clc1ccc(Cc2nnc(-c3ccccc3Br)o2)cc1 16.5 µM
Clc1ccc(CSc2nnc3ccccn23)c(Cl)c1 16.5 µM
Cc1ccnc(NC(=S)NC(=O)c2ccco2)c1 1.17 µM
Nc1c(-c2cccc([N+](=O)[O-])c2)nc2ccccn12 5.85 µM
O=C(Nc1ccccc1C(F)(F)F)c1cc2ccccc2o1 1.17 µM
CCc1ccc(C(=O)Nc2cc(C)ccc2F)s1 6.56 µM
Cc1ccc(Nc2nc(-c3ccncc3)cs2)cc1 0.656 µM
Cc1ccc(Nc2nc(C)cs2)cc1 6.56 µM
O=C(OC1CCCCC1)c1cc2ccccc2oc1=O 16.5 µM
Cc1ccc(-c2nn(-c3ccccc3)cc2CO)o1 1.47 µM
CCC(=O)c1ccc(OCc2ccc(C(=O)OC)cc2)cc1 0.261 µM
O=C(O)c1ccc(N/N=C/c2ccc(-c3cc(Cl)ccc3Cl)o2)cc1 6.56 µM
c1ccc(SCc2nc(-c3ccccn3)no2)cc1 2.82 µM
O=C(Nc1nc(-c2cccs2)cs1)C1=COCCO1 2.33 µM
COc1cccc(C(=O)NCCn2ccc3ccccc32)c1 5.21 µM
O=C(O)CC/C(=N/NC(=O)c1cccs1)c1ccccc1 2.07 µM
Cc1nn(-c2ccc3ccccc3c2)c(=O)c2ccccc12 2.93 µM
Cc1cccc(NC(=S)NNC(=O)c2ccc3c(c2)OCO3)c1 0.464 µM
Cc1nc(N)sc1-c1csc(Nc2ncccn2)n1 2.93 µM
CCN(CC)C(=O)CCCOc1ccc(Cl)cc1Cl 14.7 µM
CCOC(=O)Cc1c(C)nc2c(-c3ccccc3)cnn2c1C 16.5 µM
O=C(NCCc1c[nH]c2ccccc12)c1ccc(Cl)cc1 7.36 µM
COc1cc(C=O)ccc1OCc1cccc(Br)c1 14.7 µM
COc1ccccc1OCCCn1c(=O)sc2ccccc21 9.27 µM
O=C(NCc1ccco1)c1cc(-c2ccccc2)on1 7.36 µM
Cc1cc(SCC(=O)c2ccccc2)nc(=O)[nH]1 4.14 µM
COc1ccc(-c2cc(C)nc3c(-c4ccccc4)cnn23)cc1 0.233 µM
Cc1c(-c2nc(-c3ccc(C(F)(F)F)cc3)no2)n(C)oc1=O 0.293 µM
Cc1ccc(N(CC(=O)Nc2ccc3c(c2)OCCO3)S(C)(=O)=O)cc1 10.4 µM
O=C(C[n+]1cn(C(F)F)c2ccccc21)c1ccc(OC(F)F)cc1 5.85 µM
O=C(O)c1ccc(N/N=C/c2ccc(-c3ccccc3Cl)o2)cc1 0.293 µM
Nc1ccc(Nc2nc(-c3cc4ccccc4oc3=O)cs2)cc1 2.93 µM
COc1ccc(N=Nc2ccc3ccccc3c2)c(O)c1 0.233 µM
NC(=O)c1ccsc1NC(=O)c1cc(=O)c2ccccc2o1 0.329 µM
Cc1ccc(SCC(=O)Nc2ccc3c(c2)OCCO3)cc1 1.65 µM
Cc1ccc(Cn2nnc3c(=O)[nH]c(C4CCCN(S(=O)(=O)c5ccccc5)C4)nc32)cc1 (stereo not drawn) 18.5 µM
O=C(O)c1ccc(N/N=C/c2ccc(-c3ccc(Cl)cc3Cl)o2)cc1 18.5 µM
Cc1ccc2sc(-c3ccc(NC(=O)CCN4C(=O)c5ccccc5C4=O)cc3)nc2c1 0.104 µM
O=c1cc(CNc2ccc(Br)cc2)nc2sccn12 18.5 µM
O=C(Nc1ccc2oc(-c3ccc4ccccc4c3)nc2c1)c1cc(Br)ccc1Cl 16.5 µM
COc1cc(SC)ccc1C(=O)Nc1ncc(Cl)cc1Cl 1.85 µM
Cc1ccc2oc(-c3ccco3)cc(=O)c2c1 5.85 µM
CCCCC(=O)Nc1sc2c(c1C(N)=O)CCC2 11.7 µM
O=C(Nc1ccc(Cl)cc1)c1ccc(-c2ccccn2)s1 0.736 µM
Cc1cc(N(C)C)ccc1N=Nc1ccc2ncccc2c1 1.65 µM
Cc1ccc(/C=N/c2sc3c(c2C#N)CCC3)s1 0.261 µM
CNC(=O)/C(C#N)=C/c1ccc(-c2ccc(Cl)cc2)o1 4.14 µM
O=C(c1ccc(F)cc1)N1CCC(n2nnc3ccccc32)CC1 5.85 µM
COc1cccc(C(=O)Nc2cc3c(cc2Br)OCCCO3)c1 2.07 µM
COc1ccc(-n2cnc3cc(NCc4ccco4)ccc32)cc1 14.7 µM
Oc1cccc(Nc2nc(O)c(/C=C3\C=Nc4ccccc43)s2)c1 8.26 µM
COc1cc(N2Cc3ccccc3C2)ccc1C=O 5.21 µM
O=C(OCc1ccccc1)N1CCc2ccccc21 1.17 µM
C/C(=N\NC(=O)c1cccc(N/N=C(\C)c2ccco2)c1)c1ccco1 6.56 µM
COc1ccc(-n2cc(-c3ccccc3)nc2SC)cc1 8.26 µM
C/C(CCc1ccc2c(c1)OCO2)=N\NC(=O)c1ccccc1 13.1 µM
CCN(/C=N/c1sc2c(c1C#N)CCCCC2)CC 3.69 µM
Cc1ccc2c(c1)c1ncnc(N3CCOCC3)c1n2C 13.1 µM
CSc1ccc(/C=N/Nc2cccc(C(=O)O)c2)cc1 0.147 µM
Cc1cc(N2CCOCC2)n2ncc(-c3ccc(Cl)cc3)c2n1 0.414 µM
O=C(c1ccccc1)c1c(O)nc(-c2ccccc2)n(-c2ccccc2)c1=O 13.1 µM
Cc1ccccc1C(=O)O/N=C(\N)c1ccncc1 6.56 µM
CCn1c(C)nc2cc(C(=O)NNC(=S)Nc3ccccc3Cl)ccc21 7.36 µM
CCc1ccc(NC(=O)c2n[nH]c(=O)c3ccccc23)cc1 1.04 µM
Cc1ccc(/C=N/n2c(C)nc3ccccc3c2=O)s1 6.56 µM
Cc1cccc(C(=O)OCC(=O)c2ccc3c(c2)OCO3)c1O 1.85 µM
CCCCOc1ccc(-c2csc(N)n2)cc1[N+](=O)[O-] 1.47 µM
N=c1nc(N)nc2n1NC(c1ccc(F)cc1)=CS2 16.5 µM
Cc1cc(O)c(-c2cc(C(=O)Nc3cccnc3)[nH]n2)cc1C 0.414 µM
Cc1nnc(SCc2cccc3ccccc23)s1 14.7 µM
COc1ccc(CNC(=O)Nc2cccc(Cl)c2)cc1 3.69 µM
O=C(Nc1ccc(N2CCOCC2)c(Cl)c1)C1CCCCC1 16.5 µM
O=C1/C(=C/c2ccco2)CCc2ccccc21 18.5 µM
COc1ccc(Nc2oc(-c3ccc(OC)cc3)nc2C#N)cc1 2.93 µM
CN(C)S(=O)(=O)Oc1cccc(C(=O)Nc2ccccc2Cl)c1 8.26 µM
Brc1ccc(/C=N/Nc2nc3ccccc3o2)cc1 1.04 µM
C/C(CC(=O)Nc1cc(C)cc(C)c1)=N\NC(=O)c1ccccn1 4.65 µM
Cc1nn(-c2cccc(C(F)(F)F)c2)c(Cl)c1/C=N/Nc1cccc(C(=O)O)c1 0.104 µM
Cc1cc(C)n2cc(COc3ccc4ccccc4c3)nc2n1 1.17 µM
O=C(Nc1ccccc1F)N1CCc2ccccc2C1 4.65 µM

Reference: PubChem BioAssay AID2289 (National Center for Advancing Translational Sciences (NCATS), 2010)
